# PrPC TRFRET: reduces human prion protein on the cell surface; cell surface PrPC, TR-FRET read-out; AID 720596; P04156; actives 0.43% (n = 370,000); inhibition, % at 13.8 µM; in the data active = inhibition above about 24%; also: 0% = median of the test wells and 100% = reference compound wells
# Y pestis TopoI: blocks Yersinia pestis topoisomerase I activity | Y. pestis Topo-I cleavage product accumulation, plate reader | activity, % at 10 µM | actives 0.064% (n = 360,000); in the data active = activity above about 50%, passing the limit was not always enough
# TcdB inh: blocks C. difficile toxin B glycohydrolase activity | TcdB glycohydrolase enzymatic assay, plate reader | inhibition, % at 9.99 µM | actives 0.24% (n = 350,000); in the data active = inhibition above about 10%
# GDH-TPI inh: GDH-TPI coupled enzyme inhibition counter-screen. inhibition, % at 4.8 µM. AID 588335. actives 1.2% (n = 360,000). GDH-TPI coupled enzyme counterscreen, NADH absorbance; in the data active = inhibition above about 30%;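 also: 0% = DMSO wells and 100% = wells lacking the enzyme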
# FBA Mtb inh: inhibitors of M. tuberculosis fructose-bisphosphate aldolase. inhibition, % at 1 µM. purified M. tuberculosis FBA, fluorescence read-out. P9WQA3. actives 2.3% (n = 360,000); in the data active = inhibition above about 27%;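 also: 0% = vehicle and 100% = reference inhibitor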
# PrPC confirm: cell surface PrPC inhibition, TR-FRET confirmation. shares compounds with PrPC TRFRET. cell surface PrPC level. inhibition, % at 13.8 µM. actives 65% (n = 1,500). AID 743200; in the data active = inhibition above about 25%
# LD9 cytotox: counter-screen for PrPc inhibitors: cytotoxicity in LD9 cells. luminescence viability. actives 29% (n = 1,500). shares compounds with PrPC TRFRET. inhibition, % at 13.8 µM; in the data active = inhibition above about 9.5%
# An asterisk follows results filed as active; ? = inconclusive; nt = no result given. Rows were chosen to be rich in hits. Some 3.2% of all compounds tested hit in one or more screens of this group.
SMILES,PrPC TRFRET,Y pestis TopoI,TcdB inh,GDH-TPI inh,FBA Mtb inh,PrPC confirm,LD9 cytotox
O=C(NCC[C@H]1CC[C@@H](NC(=O)c2cccnc2)[C@H](CO)O1)Nc1ccc(Cl)cc1,nt,nt,0,nt,nt,nt,nt
CC(=O)OC1(C)CC(C)C(=O)C(C(O)CC2CC(=O)NC(=O)C2)C1 (configuration not stated),91*,-5,nt,3,2,101*,55*
COC(=O)C[C@H]1CC[C@H]2[C@@H](COC[C@@H](O)CN2C(=O)Nc2cccc(F)c2)O1,nt,nt,0,nt,nt,nt,nt
CCOC(=O)c1ccc(N)cc1,15,-1,2,0,-1,nt,nt
CNC(=O)c1c2c(nc3ccc(Br)cc13)CCCC2,25*,15,0,6,-1,35*,-4
COc1ccc(CCn2c(=N)c(C(=O)NCC3CCCO3)cc3c(=O)n4ccccc4nc32)cc1OC (configuration not stated),-58,-5,0,12,-4,nt,nt
C[C@@H]1CCCCO[C@H](CN(C)C(=O)Cc2ccccc2)[C@@H](C)CN([C@@H](C)CO)C(=O)c2cc(NS(=O)(=O)c3cn(C)cn3)ccc2O1,nt,nt,1,nt,nt,nt,nt
O=C(CSc1ncnc2ccccc12)Nc1ccc2c(c1)OCCO2,40*,-11,3,1,4,50*,-6
CC(C)=NNc1ncnc2nc[nH]c12,-3,0,-7,11,-1,nt,nt
C[C@@H]1CN([C@@H](C)CO)S(=O)(=O)c2ccc(-c3ccncc3)cc2O[C@H]1CN(C)Cc1ccccc1,nt,nt,0,nt,nt,nt,nt
COc1ccccc1NC(=O)N[C@H]1CC[C@@H](CC(=O)N[C@H](C)c2ccccc2)O[C@@H]1CO,nt,nt,-1,nt,nt,nt,nt
CCS(=O)(=O)N1CCCCN2[C@H](CO)[C@@H](c3ccc(C#Cc4ccccc4OC)cc3)[C@H]2C1,nt,nt,-2,nt,nt,nt,nt
Cn1nnnc1Sc1ncnc2scc(-c3ccc(Br)cc3)c12,25*,-4,0,12,2,27*,22*
Cc1ccc(-c2nc3ncccc3o2)cc1NC(=O)c1ccco1,-4,-5,nt,3,-2,nt,nt
CN1CCN(C(=O)c2cc3ccccc3oc2=O)CC1,-5,2,nt,2,2,nt,nt
O=C(N/N=C/c1ccc(O)c(Br)c1)c1cc2c(ccc3ccccc32)o1,9,-6,-4,27,0,nt,nt
O=S(=O)(Cc1ccccc1)NCC[C@H]1CC[C@@H](NS(=O)(=O)c2ccc(F)cc2)[C@@H](CO)O1,nt,nt,1,nt,nt,nt,nt
Cc1ccc(NS(=O)(=O)c2cc(C(=O)NCc3ccccn3)ccc2Cl)cc1,40*,1,2,-6,-2,35*,-6
Cc1ccc(S(=O)(=O)N2CCOC23CCN(C(=O)c2ccc(Cl)cc2Cl)CC3)cc1,48*,?,0,-3,1,32*,0
CCCN(C)C[C@H]1Oc2cc(-c3cccc(C#N)c3)ccc2S(=O)(=O)N([C@@H](C)CO)C[C@H]1C,nt,nt,1,nt,nt,nt,nt
COc1cnc(-c2ccccn2)nc1N(C)c1ccccc1,34*,4,2,6,3,27*,23*
C[C@H]1CN([C@@H](C)CO)C(=O)c2cc(NS(=O)(=O)c3cccs3)ccc2O[C@H]1CN(C)CC1CCCCC1,nt,nt,1,nt,nt,nt,nt
O=C(Nc1ccc(F)cc1)Nc1cc(OCC(F)(F)F)cc(OCC(F)(F)F)c1,44*,1,nt,1,4,44*,27*
Cc1nc(SC2CCOC2=O)c2c(C)c(C)sc2n1 (configuration not stated),98*,2,nt,17,2,103*,-3
COc1ccc(-c2ccc(SCC(=O)Nc3nccs3)nn2)cc1OC,29*,21,-1,21,-7,38*,-6
SMILES,PrPC TRFRET,Y pestis TopoI,TcdB inh,GDH-TPI inh,FBA Mtb inh,PrPC confirm,LD9 cytotox
Cc1ccc(NC(=O)CSc2ncnc3ccccc23)cc1S(=O)(=O)N1CCCCC1,48*,20,nt,-1,3,76*,-6
Cc1noc(C)c1NC(=O)Nc1ccc2c(c1)C(=O)N([C@@H](C)CO)C[C@H](C)[C@@H](CN(C)CC1CCCCC1)OCCCC[C@H](C)O2,nt,nt,0,nt,nt,nt,nt
COc1ccc(Cl)cc1N/C(N)=N/c1nc(C)cc(=O)[nH]1,32*,-7,0,-7,1,4,-1
O=C(c1ccc(C(F)(F)F)cc1)C1CCCN(Cc2ccncc2)C1 (configuration not stated),29*,7,1,0,-1,23,12*
C[C@@H]1CN([C@@H](C)CO)S(=O)(=O)c2ccc(C3=CCCC3)cc2O[C@H]1CN(C)C(=O)CN(C)C,nt,nt,-1,nt,nt,nt,nt
CO[C@@H]1CN(C)C(=O)c2ccc(NC(C)=O)cc2OC[C@H](C)N(Cc2ccccn2)C[C@@H]1C,nt,nt,0,nt,nt,nt,nt
Clc1cccc(-c2cccc3nccn23)c1Cl,-2,7,1,4,7,nt,nt
CCOCCCn1c(C)nc2c(c1=O)c1nc3ccccc3nc1n2-c1ccc(C)cc1,nt,7,1,5,5,nt,nt
COc1cc(C(=O)NNC(=O)c2cc(-c3ccccc3)n[nH]2)cc(OC)c1C,26*,1,-5,5,5,9,-4
COc1ccc(NC(=O)Nc2cccc3c2O[C@H](CN(C)C(=O)Nc2ccccc2)[C@H](C)CN([C@H](C)CO)C3=O)cc1,nt,nt,-1,nt,nt,nt,nt
O=C(Nc1nc(-c2ccccn2)cs1)c1ccccc1-n1cnnn1,28*,-1,2,14,1,27*,20*
COC(=O)C1=C(c2ccc(F)cc2OCc2ccccc2)C[C@@H]2CC[C@H]1N2C(=O)NCCOc1ccc(OC)cc1,0,0,1,4,0,nt,nt
CCc1cc2cccc(C)c2nc1SCC(=O)N1CCN(C(=O)c2ccco2)CC1,25*,23,nt,8,1,59*,3
CS(=O)(=O)c1cccc(C(=O)Nc2cccc(-c3nc4ccccc4[nH]3)c2)c1,129*,-2,1,13,5,-4,20*
NC(=O)C1=C[C@@H](c2coc3ccccc3c2=O)C[C@@H](OCCCCO)O1,27*,31,1,8,5,32*,-3
O=C(NCCc1cn2ccccc2n1)c1cc(COc2ccc3ncccc3c2)on1,25*,10,2,-2,3,40*,49*
O=C(O)CCC(=O)NNC(=O)COc1ccc2ccccc2c1Br,46*,0,1,7,4,85*,-1
CC(C)c1ccc(/C=C(\c2nc3ccccc3[nH]2)S(=O)(=O)c2ccccc2)cc1,43*,4,nt,13,-3,44*,-7
S=c1nc(C2CCCCC2)[nH]c2ccccc12,32*,7,3,6,0,38*,-6
